Bioassay records deposited in PubChem by National Center for Advancing Translational Sciences (NCATS).
FLuc inh – Photinus pyralis luciferase inhibition. 2.5% of 76,000 active. Potency, µM (titrated, usually from 115 µM), hits mostly inhibitors. P08659. purified P. pyralis luciferase, luminescence, biochemical; note: nearly all actives have a fitted effect of over 65% in size
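FLuc 10nM, D-luciferin 10uM, ATP 10uM, Mg acetate 10mM, Tris acetate pH 7.5, Tween/BSA; cpd qHTS; enzyme added last; CCD luminescence.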
GPT2 inh – inhibitors of human GPT2 alanine aminotransferase | Recombinant GPT2, coupled pyruvate oxidase/HRP Amplex Red fluorescence | Potency, µM (series often up to 57.7 µM), for inactives: at the top dose activity change, negative = inhibition, usual class: inhibitors | 0.25% of 100,000 active | AID 1671188; note: nearly all actives have a fitted effect of over 60% in size
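Fluorescence read-out: pyruvate from GPT2 turnover coupled to pyruvate oxidase, HRP and Amplex Red (0.2mM ThPP, 0.2U/mL PO and HRP, 50uM Amplex final). Substrates 250uM a-KG, 2mM L-alanine; enzyme 10ng/uL; 30 min RT.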
HEK293 tox – cytotoxic compounds in HEK 293 cells | Potency, µM (top dose mostly 115 µM), for the others: at the top dose activity change, negative = cytotoxicity, most hits filed as inhibitors | HEK 293 viability, ATP luminescence (CellTiter-Glo), 48-72 h | 6.6% of 94,000 active | AID 1345083; note: nearly all actives have a fitted effect of over 60% in size
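qHTS cytotoxicity; HEK 293, 250 cells/well; compound pinned; 48 or 72 hr, 37 degree Celsius, 5% CO2, 95% humidity; CellTiter-Glo, 10 min RT; luminescence (ATP).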
hNpr1 antagonist – antagonists of human natriuretic peptide receptor Npr1; P16066; HEK293 hNpr1 GloSensor cGMP, ANP-stimulated luminescence; Potency, µM (highest dose often 46.3 µM), without a hit: at the highest dose activity change, negative = inhibition, most hits filed as inhibitors; 1.6% of 76,000 active; calls by dose curve; note: nearly all actives have a fitted effect of over 60% in size
Target sequence (P16066 whole entry, looked up): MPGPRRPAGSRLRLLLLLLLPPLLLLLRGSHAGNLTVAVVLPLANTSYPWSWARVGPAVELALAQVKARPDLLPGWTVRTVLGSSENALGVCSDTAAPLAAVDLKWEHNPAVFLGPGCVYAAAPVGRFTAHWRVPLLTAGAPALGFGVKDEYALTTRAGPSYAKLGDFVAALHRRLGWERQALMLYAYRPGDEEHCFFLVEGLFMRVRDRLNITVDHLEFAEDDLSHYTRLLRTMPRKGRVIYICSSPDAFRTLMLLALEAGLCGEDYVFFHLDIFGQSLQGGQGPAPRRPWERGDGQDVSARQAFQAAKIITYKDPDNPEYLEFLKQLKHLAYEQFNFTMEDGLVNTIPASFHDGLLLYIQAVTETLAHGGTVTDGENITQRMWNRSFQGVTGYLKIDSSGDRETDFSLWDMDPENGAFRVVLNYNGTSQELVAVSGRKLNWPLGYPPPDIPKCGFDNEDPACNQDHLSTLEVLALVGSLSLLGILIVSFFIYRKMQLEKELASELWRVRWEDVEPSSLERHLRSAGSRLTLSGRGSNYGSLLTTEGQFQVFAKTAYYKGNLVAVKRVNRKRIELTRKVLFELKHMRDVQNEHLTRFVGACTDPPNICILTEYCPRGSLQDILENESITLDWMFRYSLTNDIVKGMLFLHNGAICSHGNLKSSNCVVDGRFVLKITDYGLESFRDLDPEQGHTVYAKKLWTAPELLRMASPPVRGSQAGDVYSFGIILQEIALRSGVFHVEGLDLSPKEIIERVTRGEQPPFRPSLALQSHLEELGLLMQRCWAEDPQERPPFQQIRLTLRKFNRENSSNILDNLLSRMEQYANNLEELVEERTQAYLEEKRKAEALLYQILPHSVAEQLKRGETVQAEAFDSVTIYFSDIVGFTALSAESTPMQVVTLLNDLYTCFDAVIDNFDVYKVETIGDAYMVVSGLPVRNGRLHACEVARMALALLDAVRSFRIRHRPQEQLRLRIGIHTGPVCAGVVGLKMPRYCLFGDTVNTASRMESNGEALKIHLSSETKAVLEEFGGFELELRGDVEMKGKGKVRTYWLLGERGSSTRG
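HEK293 cells stably expressing human Npr1 and cGMP GloSensor pGS-40F, loaded 2 h with 2% GloSensor reagent, given compound 30 min at room temperature. Luminescence read before and 20 min after 0.1 nM hNppA.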
NIH3T3 tox – kills NIH 3T3 cells. Potency, µM (titrated, usually from 96.7 µM), for the others: at the top dose activity change, negative = cytotoxicity, actives largely listed as inhibitors. NIH 3T3 viability, CellTiter-Glo ATP luminescence, 48-72 h. AID 1345082. 4.3% of 94,000 active; note: nearly all actives have a fitted effect of over 55% in size
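Cytotoxicity was measured by CellTiter-Glo ATP luminescence after 48 or 72 h compound exposure at 37 °C. Mouse NIH 3T3 fibroblasts were seeded at 400 cells/well and dosed by 23 nL pin transfer.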
The depositor's hits bear a star; ! = a repeat was not active; [ ] = dose if it differs, or a comment. Compounds with a hit are over-represented: about 10% of the library has one in this group of screens. Unless noted, calls come from the whole dose curve; as a rule, active = well fitted curve in the direction sought with a large enough effect; inconclusive = small, poorly fitted or top-dose-only effect, or another doubt; inactive = no such curve, though single readings can be large; an effect the other way counts as inactive or inconclusive. % is set by controls: 0 for no effect and ±100 for the full control effect; potency is the fitted concentration of half-maximal effect.

COc1ccc2nc(C[C@@H]3C[C@@H](C(C)C)[C@H](CNC(=O)CCCC(=O)O)C=C3C)[nH]c2c1 was read as FLuc inh inactive, GPT2 inh -12%, HEK293 tox 0%, hNpr1 antagonist -2% and NIH3T3 tox 3%.
Screening Cn1nc(C2CC2)n(C2CCN(C(=O)CC3CCCC3)CC2)c1=O returned GPT2 inh inactive, HEK293 tox inactive and NIH3T3 tox -16%.
For O=C(Cc1cccnc1)N1CCCC(CN2CCCC2)CC1 (centres undefined) the results were GPT2 inh inactive, HEK293 tox inactive and NIH3T3 tox inactive.
`c1ccc(Nc2ncc(-c3ccccc3)c3c2OCC3)cc1` gave FLuc inh inconclusive, GPT2 inh inactive, HEK293 tox inconclusive, hNpr1 antagonist -29%[70.6 µM] and NIH3T3 tox inconclusive.
`O=C(Nc1ccc(-c2cccc(F)c2)cc1)C1CCCN1Cc1ccc(CO)o1` (centres undefined) gave FLuc inh inconclusive, GPT2 inh inactive, HEK293 tox 35µM*, hNpr1 antagonist -19% and NIH3T3 tox inconclusive.
For O=C1COc2ccc(Nc3cccc(F)c3)nc2CN1CCOc1ccccc1 the results were FLuc inh inactive, GPT2 inh -2%[88.5 µM], HEK293 tox 89µM*, hNpr1 antagonist inconclusive and NIH3T3 tox 89µM*.
For CN1C[C@@H](NC(=O)c2ccc(C(C)(C)C)cc2)C[C@H]1c1nc(-c2ccncc2)no1 the results were FLuc inh inconclusive, GPT2 inh -1%[88.5 µM], HEK293 tox 71µM*, hNpr1 antagonist 1%[70.6 µM] and NIH3T3 tox inconclusive.
`COc1ccc(-c2cc(-c3cccc(C(N)=O)c3)cn3cncc23)cc1` gave FLuc inh inactive, GPT2 inh -17%[88.5 µM], HEK293 tox inconclusive, hNpr1 antagonist -15%[70.6 µM] and NIH3T3 tox 40µM*.
Screening O=C(NCc1ccccc1)C1CN(S(=O)(=O)c2cccnc2)CC12CCCCC2 (centres undefined) returned FLuc inh inactive, GPT2 inh inactive, HEK293 tox -17%, hNpr1 antagonist -12% and NIH3T3 tox -17%.
Screening CN(Cc1cccnc1)C1CN(C(=O)c2cccn2C)C1 returned GPT2 inh inactive, HEK293 tox inactive and NIH3T3 tox -1%.
Screening CNC(=O)c1cc(C2CC2)nc2onc(C3CCN(C(=O)OC)CC3)c12 returned HEK293 tox -12%[172 µM] and NIH3T3 tox -21%[138 µM].
CC(C)(C)c1cc(CN2CCN(CC(O)c3ccc(Cl)cc3)CC2)cc(C(C)(C)C)c1O (centres undefined) was read as GPT2 inh -28%.
`FC(F)(F)Oc1ccc(CNC2(Cc3cc(-c4ccccn4)on3)COC2)cc1` gave FLuc inh inactive, GPT2 inh -13%[88.5 µM], HEK293 tox inconclusive, hNpr1 antagonist -2%[70.6 µM] and NIH3T3 tox -22%[138 µM].
`O=c1n(-c2ccc([N+](=O)[O-])cc2)nc2n1CCN(Cc1ccccc1)C2` gave FLuc inh inactive, GPT2 inh inactive, HEK293 tox 28µM*, hNpr1 antagonist -22% and NIH3T3 tox inconclusive.
For CN(c1ccccc1)c1cc(=O)c2ccnc(-c3cccnc3)c2o1 the results were FLuc inh inactive, GPT2 inh 1%[88.5 µM], HEK293 tox -28%[172 µM], hNpr1 antagonist 7%[70.6 µM] and NIH3T3 tox 18µM*.
`COc1cccc(-c2cc(C(=O)NCc3cccs3)c3cnn(C)c3n2)c1` gave HEK293 tox inconclusive and NIH3T3 tox 25µM*!.
`O=C(NCc1cccs1)[C@@H]1C[C@@H](O)[C@H](O)[C@@H]2NC(=S)N(c3ccc(OC(F)(F)F)cc3)[C@@H]21` gave FLuc inh 45µM*, GPT2 inh 4%, HEK293 tox inconclusive, hNpr1 antagonist -5% and NIH3T3 tox inconclusive.
